Test [1] is described as follows: qHTS assay for small molecule activators of the nuclear factor-kappa B (NF-kB) signaling pathway (AID 651749; active means well fitted activation curve with a large enough effect in the signal ratio; the % refers to the signal ratio; further: % of control where 0% means no effect). The note with it: NF-kB-bla ME-180 cells, beta-lactamase FRET ratio, 16 h; stronger effect = higher value. In short, it runs like this: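 Beta-lactamase reporter expression, controlled by NF-kB response elements in ME-180 cells, was quantified fluorometrically via FRET disruption; cells at 2,000/well had been incubated with 23 nL test compound for 16 hr.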

Test [2] in a line: qHTS assay for small molecule activators of the p53 signaling pathway (AID 651743; active means well fitted activation curve with a large enough effect in the signal ratio, not every such curve was filed as active; the % refers to the signal ratio; further: % of control where 0% means no effect). The note with it: HCT-116 p53RE-bla, beta-lactamase FRET ratio, 16 h; stronger effect = higher value. The method in brief: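 Here HCT-116 cells with an integrated p53-responsive beta-lactamase gene were incubated with compounds (16 hours, 37 C) after a 5-hour plating period; beta-lactamase activity was detected as fluorescence intensity via B/G FRET substrate.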
For orientation: qHTS replaces the single test concentration by a dilution series.

Test [3] can be described thus: qHTS Assay for Identification of Small Molecule Agonists for NFkB Signaling Pathway. (AID 624478).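 Further: compounds tested together with TNF alpha at its EC50 of 10 pM; 0% is about no effect.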 As to conditions: NFkB pathway reporter cell assay, agonist mode, cells co-stimulated with 10 pM TNF alpha; series mostly up to 46.1 µM. Here is the method: The TNF alpha/NFkB signaling pathway was assayed in NFkB-bla cells (Invitrogen), a ME-180 cervical carcinoma line containing a stably integrated beta-lactamase reporter gene controlled by a NFkB response element. This reporter is induced by TNF alpha at 10 pM EC50 and inhibited by the proteosome inhibitor MG-132 at approximately 100 nM IC50. The assay was screened at the EC50 of TNF alpha activation to identify activators of TNF alpha/NFkB signaling
Cells were trypsinized, washed in assay medium (AM, OPTI MEM with 0.5% fetal bovine serum, 0.1 mM nonessential amino acids, 1 mM sodium pyruvate, 10mM HEPES pH 7.3, 100U/ml penicillin, and 100 ug/ml streptomycin) and plated at 1000 cells/5 uL/well into black clear-bottom 1536 well plates. After an overnight incubation at 37 C and 5% CO2, 23 nL of compound were delivered by a pin tool, 1 uL of TNF alpha (10 pM final concentration in AM) was added and plates were incubated at 37 C for 5 hrs. One uL of LiveBLAzerTM detector mix (Invitrogen) was added, the plates incubated at room temperature for 2 hrs, and fluorescence intensity at 460 and 530 nm emission was measured at 405 nm excitation by an Envision (Perkin Elmer).

The nature of test [4]: Cell Proliferation Assay against the TMD8 Cell Line (AID 651645).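 Further: cells exposed to compound for 48 h before reading.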 The note with it: TMD8 DLBCL cell line proliferation/viability; at 46.1 µM (top of the series). From the text: One class of targeted therapeutics showing early clinical success in killing of ABC DLBCL lines are small molecule inhibitors of the Bruton tyrosine kinase (BTK) 11.
Prior to any combination assays, using an NCATS developed oncology compound library called the Mechanism of Interrogation Plate (MIPE), two well studied ABC DLBCL lines (TMD8 and HBL1) were screened using a cell viability assay (CellTiterGlo) and a 12-point titration series for each single agent. These initial experiments offered insight into the concentration range that offered the best coverage of activity and non-activity to assure relevant data is generated. In addition to the viability signature associated with this library, we examined the apoptotic response of each agent versus the TMD8 line as judged by caspase 3/7 activation. Activity was assayed at both 8 and 16 hour time-points to gain an appreciation of which agents induced an apoptotic response in a reasonable timeframe from a therapeutic exposure perspective. MIPE was also assayed for single agent viability in a human mesenchymal stem cell (hMSC) line as a surrogate of each library member's potential therapeutic index.
A total of 500 log growing TMD8 cells are seeded per well in 5 uL of a RPMI with glutamine (or Glutamax), without phenol red plus 5% FBS and 1X Pen/Strep into 1536 -solid white high base tissue culture treated Greiner One Bio Plates (789173-F) using a multidrop combi dispenser and a small sterile cassette. Compounds and controls totaling 23nL per well (negative control DMSO and positive control 9.2 uM Bortezomib-final) are immediately added to the plates using a 1536 head pin tool from Kalypsys. The plates are then covered with stainless steel gasket lids from Kalypsys and incubated for 48 hours at 37C under 95% relative humidity with 5% CO2. After 48 hours, the plates are removed and allowed to reach room temperature before 3 uL of Cell Titer Glo reagent (Promega) is added using an Aurora Flying Reagent Dispenser Bioraptor. The plates are then spun at 1000 rpms to remove bubbles and incubated for 15 minutes at room temperature before read on a ViewLux using a luminescent filter with a 10 second exposure. The relative luciferase units are used to calculated percent activity using DMSO as 100% and Bortezomib as 0%.

Test [5] is described as follows: Cell Proliferation Assay against the HBL1 Cell Line (AID 651646).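 Further: cells exposed to compound for 48 h before reading.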 The note with it: HBL1 DLBCL cells; at 46.1 µM (top of the series). In short, it runs like this: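 After a 48 h incubation of 500 HBL1 cells/well in phenol red-free RPMI plus 5% FBS, relative luciferase units from CellTiter-Glo gave percent activity against DMSO and 9.2 uM bortezomib (final) controls.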

Test [6] is described as follows: Cell Proliferation Assay against the TMD8 Cell Line (Caspase readout at 16 hrs) (AID 651712). As to conditions: TMD8 lymphoma cells, caspase activation luminescence; series mostly up to 46.1 µM. In short, it runs like this:
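16 h, 37 °C, TMD8 (500 cells/well), RPMI/5% FBS no phenol red; Caspase-Glo 3/7, 15 min RT, luminescence; %act: DMSO 0, bortezomib 9.2 uM final 100.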

Test [7] can be described thus: qHTS Assay for Identification of Small Molecule Antagonists for NFkB Signaling Pathway. (AID 624479; calls by dose curve; further: potency means the concentration at half of the fitted maximal effect). As to conditions: NFkB pathway reporter cell assay, antagonist mode; series mostly up to 38.3 µM.
The nature of test [8]: Cell Proliferation Assay against the TMD8 Cell Line (Caspase readout at 8 hrs) (AID 651713). Further: potency means the concentration at half of the fitted maximal effect. As to conditions: TMD8 lymphoma cells, caspase activation luminescence; series mostly up to 46.1 µM. In short, it runs like this: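 Luminescent caspase 3/7 assay; TMD8 cells, 8 h treatment at 37C, 5% CO2. Normalisation: DMSO 0%, 9.2 uM bortezomib 100%.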
Test [9] is described as follows: qHTS assay for small molecule agonists of the antioxidant response element (ARE) signaling pathway (AID 651741; active means well fitted activation curve with a large enough effect in the signal ratio; the % refers to the signal ratio; further: potency means the concentration at half of the fitted maximal effect; on activation: % of control where 0% means no effect). As to conditions: HepG2 ARE-bla reporter, beta-lactamase FRET ratio, 16 h; series mostly up to 96 µM. The method in brief:
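Beta-lactamase reporter expression driven by the antioxidant response element in HepG2 cells was detected by fluorescence with LiveBLAzer B/G FRET substrate (2 h, room temperature) following 16 h compound treatment at 37 C.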

A short description of test [10]: qHTS assay for small molecule disruptors of the mitochondrial membrane potential - 1 hr assay (AID 651754; calls by dose curve; further: nearly all actives have a fitted effect of over 35% in size; further: potency means the concentration at half of the fitted maximal effect). The note with it: series mostly up to 92.2 µM. In short, it runs like this: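 In this qHTS format, a 1 hr compound treatment of HepG2 cells precedes Mito-MPS staining, and membrane potential is judged from aggregate (red) against monomer (green) fluorescence intensity.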

Several values for one entry are separate records, joined by “and”; a condition that tells them apart may be missing. Equal values may be shown once. Records with an inconclusive call do not appear. Activity calls are given as the source filed them. Unless noted, the call rests on the fitted dose curve; in most records, active means well fitted curve in the direction sought with a large enough effect; inconclusive means small, poorly fitted or top-dose-only effect, or another doubt; inactive means no such curve, though single readings can be large; an effect the other way counts as inactive or inconclusive.

Turning to `N=C(N)c1ccc(OCCCCCOc2ccc(C(=N)N)cc2)cc1`, the activation in test [1] is 0.454% (inactive) and 0.519% (inactive).

Take `S=P(N1CC1)(N1CC1)N1CC1`: the activation in test [2] was 23.1% (inactive); in test [1] it was 0.913% (inactive).

With `COc1cc2c(Nc3ccc(Br)cc3F)ncnc2cc1OCC1CCN(C)CC1`, the compound was classed as inactive in test [3] and in [6]. Besides, in test [4], the viability (% of control) turned out to be 8.14%. Besides, in [5], the viability, percent of control amounted to 4.03%.

In the case of `COc1cc2nc(N3CCCN(C)CC3)nc(NC3CCN(Cc4ccccc4)CC3)c2cc1OC`, the result in [3] was inactive. In addition, the Potency is 23.7 µM (active) in test [7] and 26.4 µM (active) in test [8]. Also, the viability (% of control) in test [4] was 3.15%. The viability, percent of control in [5] is 3.52%.

`CC(=O)Oc1ccccc1C(=O)Nc1ncc([N+](=O)[O-])s1`: the activation in test [1] is -1.07% (inactive).

Regarding `CC(=O)[C@H]1CC[C@H]2[C@@H]3CCC4=CC(=O)CC[C@]4(C)[C@H]3CC[C@]12C`, the activation in [2] is -1.4% (inactive) and -5.04% (inactive) and -4.98% (inactive).

With `CC[C@H](C)C(=O)O[C@H]1C[C@@H](C)C=C2C=C[C@H](C)[C@H](CC[C@@H]3C[C@@H](O)CC(=O)O3)[C@H]21`, the values for the activation in test [2] and in [1] were -3.22% (inactive) and -1.44% (inactive), respectively.

`CC(C)C[C@H](NC(=O)[C@H](CCc1ccccc1)NC(=O)CN1CCOCC1)C(=O)N[C@@H](Cc1ccccc1)C(=O)N[C@@H](CC(C)C)C(=O)[C@@]1(C)CO1`: in test [3], the call was inactive. Further, the Potency in [7] is 0.0033 µM (active). For the same compound, in [4], the viability (% of control) stood at 3.43%. In [5], the viability, percent of control came to 3.69%.

For `Cc1noc(NS(=O)(=O)c2ccc(N)cc2)c1C`, in test [9], the Potency result was “inactive”. The activation in [2] was -3.81% (inactive) and -3.88% (inactive); in test [1] it was -1.4% (inactive) and -1.01% (inactive).

Take `CC1=NN(c2ccccc2)C(=O)C1`: the activation in [2] was -1.06% (inactive) and 1.05% (inactive); in [1] it was 1.02% (inactive) and -0.66% (inactive).

As to `NC(N)=NC(N)=NCCc1ccccc1`, the Potency in test [9] is 37.6 µM (active). Also, the activation in [2] was 7.9% (inactive) and 8.21% (inactive); in test [1], 0.778% (inactive) and 0.59% (inactive).

As to `Cc1cc(NS(=O)(=O)c2ccc(N)cc2)no1`, in [9], the Potency entry was “inactive”. The activation in test [2] was -3.47% (inactive).

In the case of `Cc1ncc([N+](=O)[O-])n1CCO`, the Potency result in [9] was “inactive”. Moreover, the activation in test [2] was -1.78% (inactive).

`NNC(=O)c1ccncc1`: the Potency result in test [9] and in test [10] was “inactive” each time. For the same compound, the activation in test [2] is 0.245% (inactive); in test [1], -1.16% (inactive).

Consider `Cc1c(-c2ccc(O)cc2)n(Cc2ccc(OCCN3CCCCCC3)cc2)c2ccc(O)cc12`, for which, in test [3], the compound was classed as inactive. In [7], the Potency entry is “inactive”.

Take `O=C(N[C@H](CO)[C@H](O)c1ccc([N+](=O)[O-])cc1)C(Cl)Cl`: the Potency entry in test [9] and in [10] was “inactive” throughout. The activation in [2] is 0.234% (inactive) and 2.8% (inactive); in test [1], -1.34% (inactive) and 1.06% (inactive).

With `Cc1ccnc2c1NC(=O)c1cccnc1N2C1CC1`, the Potency entry in [9] is “inactive”. In addition, the activation in test [2] is -7.19% (inactive).

As for `CN(C)c1ccc(C(=C2C=CC(=[N+](C)C)C=C2)c2ccc(N(C)C)cc2)cc1`, the Potency in [10] was 0.668 µM (active).

Turning to `COc1ccc2cc3[n+](cc2c1OC)CCc1cc2c(cc1-3)OCO2`, the Potency was 33.5 µM (active) in [9] and 21.1 µM (active) in test [10]. Further, the activation in test [2] was 9.7% (inactive).

`CNC(=O)c1cc(Oc2ccc(NC(=O)Nc3ccc(Cl)c(C(F)(F)F)c3)cc2)ccn1`: the call in test [3] was inactive. Further, the Potency in test [7] is 9.43 µM (active). Moreover, in test [4], the viability (% of control) was -0.0117%. The viability, percent of control in test [5] is 1.39%.

For `NC1(c2ccc(-c3nc4ccn5c(=O)[nH]nc5c4cc3-c3ccccc3)cc2)CCC1`, the result in test [3] was inactive. Also, the viability (% of control) in [4] was -0.504%. In [5], the viability, percent of control was found to be 1.05%. In test [8], the Potency is 26.4 µM (active).

As for `Cc1nnc(NS(=O)(=O)c2ccc(N)cc2)s1`, the Potency result in test [9] was “inactive”. In addition, the activation in [2] was -1.27% (inactive).

With `CCc1cc(C(N)=S)ccn1`, the Potency entry in [9] and in test [10] was “inactive” each time. For the same compound, the activation in test [2] is -0.635% (inactive) and 1.18% (inactive); in test [1], 0.391% (inactive) and -1.64% (inactive).

Consider `C[C@]12C=CC(=O)C=C1CC[C@@H]1[C@@H]2C(=O)C[C@@]2(C)[C@H]1CC[C@]2(O)C(=O)CO`, for which, in [1], the activation is 1.39% (inactive). For the same compound, the Potency result in [10] is “inactive”.

In the case of `OC(Cn1cncn1)(Cn1cncn1)c1ccc(F)cc1F`, the activation in test [2] was -0.436% (inactive); in test [1], -1.38% (inactive).

`COc1cc([C@@H]2c3cc4c(cc3[C@H](O)[C@H]3COC(=O)[C@H]23)OCO4)cc(OC)c1OC`: the compound was called inactive in [3]. Moreover, in test [7], the Potency result was “inactive”. In addition, the viability (% of control) in test [4] amounted to 0.77%. For the same compound, in test [5], the viability, percent of control was 23.7%.

In the case of `CCN(CC)CCn1c(=O)c(Cc2ccc(OC)cc2)nc2ccccc21`, the compound was called inactive in test [3] and in test [6]. Besides, the Potency entry in [7] and in test [8] was “inactive” each time. Further, in test [4], the viability (% of control) is 89.1%. Further, in test [5], the viability, percent of control amounted to 99.1%.

In the case of `N[C@@H](Cc1ccc(O)c(O)c1)C(=O)O`, the activation in [1] was 0.678% (inactive).

With `O=C(O)c1cc(=O)[nH]c(=O)[nH]1`, the Potency result in test [9] was “inactive”. For the same compound, the activation in [2] was -1.01% (inactive).

The record behind these values is PubChem BioAssay (NCATS).
